Measurements published in PubChem BioAssay (NCI).
This is part of a sample that, as a whole, favours compounds with a hit. Of some 83,000 tested, about 20% had one in any assay.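 48-hour exposure, single concentration, 96-well plates; percent growth endpoint where 0 means no net growth. Active: below 10.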 Calls of active or inactive are those of the source.

These compounds were tested on PC-3 prostate (assay: NCI-60 one-dose screen, 48 h (100 = growth as untreated, 0 = no growth, -100 = all killed)). Settings: 10 µM unless noted.

Row | SMILES | growth
1 | COc1ccc(/C(C)=C(\c2ccc(Cl)cc2)c2ccc(OCCN3CCCCC3)cc2)cc1 | 41% (inactive)
2 | CN(C)CCCC1(c2ccc(F)cc2)OCc2cc(-c3ccc4cc[nH]c4c3)ccc21 (stereo not drawn) | 43.5% (inactive)
3 | COc1ccc(/C=C/c2ccc3ccccc3n2)c(OC)c1 | 66.1% (inactive)
4 | CCCCNC(=O)c1cc([N+](=O)[O-])cc(C2CCCCC2)c1O | 27.1% (inactive)
5 | Cc1ccc(C(=O)c2ccc(CC(=O)N=Nc3c(O)[nH]c4ccc(Br)cc34)n2C)cc1 | 89.3% (inactive)
6 | CC1=C(C(=O)Nc2ccccc2)C(c2ccc3c(c2)OCO3)NC(=S)N1 (stereo not drawn) | 95.3% (inactive)
7 | Nc1nc(N)c2c(n1)NC(c1cccc(Nc3ccnc4cc(C(F)(F)F)ccc34)c1)CC(c1ccc(Br)cc1)=N2 (stereo not drawn) | 36.6% (inactive)
8 | O=C1c2ccccc2C(=O)c2c1c(C(=O)NCc1ccccc1)c1ccccn21 | 95.4% (inactive)
9 | COc1ccc(-c2ccc(-c3ccc(C(=N)N)nc3)s2)cc1Cl | -28.3% (active)
10 | O=C(CI)NC(=O)NC(=O)NCc1ccccc1 | 93.9% (inactive)
11 | COc1ccc(C2=CC(c3cc(OC)c(OC)c(OC)c3)n3ncnc3N2)cc1 (stereo not drawn) | 21.7% (inactive)
12 | Cc1ccc(C(=O)Nc2cccc(C#Cc3cccc4[nH]nc(N)c34)c2)cc1C(F)(F)F | 69.8% (inactive)
13 | CCOC(=O)c1ccccc1-c1c2ccc(=[N+](C)C)cc-2oc2cc(N(C)C)ccc12 | 5.32% (active)
14 | NC(=O)c1c(NC(=O)c2cccc(C(F)(F)F)c2)sc2c1CCC(=O)C2 | -29.8% (active)
15 | COc1cccc(C(=O)NNc2nc(Cl)nc(Cl)n2)c1 | 97.4% (inactive)
16 | O=C(/C=C/c1ccc(Cl)cc1)c1cccc(OCCCOc2cccc(C(=O)/C=C/c3ccc(Cl)cc3)c2)c1 | 104% (inactive)
17 | COc1cc(OC)cc(-c2ccc(-c3ccc(C(=N)N)o3)o2)c1 | 71.2% (inactive)
18 | Fc1cccc(-c2ccc3c(c2)C2(CCNCC2)CN3)c1 | 98.1% (inactive)
19 | S=C(c1ccc2c(c1)OCO2)N1CCN(c2cccc(Cl)c2)CC1 | 15.9% (inactive)
20 | O=C(NCc1cccc(CNC(=O)Nc2nc3ccccc3[nH]2)c1)Nc1nc2ccccc2[nH]1 | -59.8% (active)

Row | SMILES | growth
21 | CCOC(=O)c1cnc2c(N=Nc3ccc(OC)cc3)c(N)nn2c1N | 98.7% (inactive)
22 | Cc1ccc2nc(NC(=O)CSc3nc(-c4ccccc4)c(C#N)c4nnnn34)sc2c1 | 99.7% (inactive)
23 | C#CC#CC#CC#CC#CC#CC#CC#CC[C@@H]1OC[C@@H](COC(=O)O[C@@H](C(=O)O[C@H]2C[C@@]3(O)[C@@H](OC(=O)c4ccccc4)[C@@H]4[C@]5(OC(C)=O)CO[C@@H]5C[C@H](O)[C@@]4(C)C(=O)[C@H](OC(C)=O)C(=C2C)C3(C)C)[C@@H](NC(=O)c2ccccc2)c2ccccc2)O1 | 11.1% (inactive)
24 | COCCn1cc(-c2csc(-c3c[nH]c4ccc(Br)cc34)n2)c2cccnc21 | 16% (inactive)
25 | c1nc2ccc(-c3cc4ccc5[nH]ncc5c4c4c3CCCC4)cc2[nH]1 | 63.1% (inactive)
26 | O=[N+]([O-])c1ccc(-c2cn3nc(-c4c[nH]c5ccccc45)sc3n2)cc1 | 93.7% (inactive)
27 | CN(Cc1cnc2nc(N)nc(N)c2n1)c1ccc(C(=O)NC(CCC(=O)O)C(=O)O)cc1Br (stereo not drawn) | 56.9% (inactive)
28 | COc1ccc(-c2nc3c(N)c(CO)cnc3s2)cc1 | 91.8% (inactive)
29 | O=C(Cn1nnc2ccccc21)N/N=C/c1c[nH]c2ccccc12 | 61.7% (inactive)
30 | N#Cc1cccc(C2C3=C(COC3=O)N(CCO)c3cc4c(cc32)OCO4)c1 (stereo not drawn) | 29.4% (inactive)
31 | O=C(/C=C/C12c3ccccc3C(c3ccccc31)C1C(=O)NC(=O)C12)c1ccc(Br)cc1 (stereo not drawn) | 29.8% (inactive)
32 | COc1cccc(/C=N/NC(=O)c2ccccc2N2CCCC2)c1O | 72% (inactive)
33 | COc1cc(/C=C/C(=O)c2ccc(-n3cc(CN4CCN(c5cc6c(cc5F)c(=O)c(C(=O)O)cn6C5CC5)CC4)nn3)cc2)ccc1O | 74% (inactive)
34 | C=CN(C(=O)N1CCN(c2cc3c(cc2F)c(=O)c(C(=O)O)cn3C2CC2)CC1)c1nc(-c2ccc(OC)cc2)cs1 | 16.4% (inactive)
35 | Oc1ccc(/C=C/c2ccc(O)cc2)cc1 | 55.3% (inactive)
36 | COc1ccc(/C=C/C(c2cc(OC)c(OC)c(OC)c2)n2ccnc2)cc1O (stereo not drawn) | 25.3% (inactive)
37 | O=C(N=Nc1c(O)[nH]c2ccccc12)Nc1ccc(F)cc1 | 85.9% (inactive)
38 | O=c1ccc(=O)n(-c2nc(-c3ccc([N+](=O)[O-])cc3)cs2)[nH]1 | 98.6% (inactive)
39 | Oc1c(CN2CCC(N3CCCCC3)CC2)cc(Cc2cc(CN3CCC(N4CCCCC4)CC3)c(O)c3ncccc23)c2cccnc12 | 17.7% (inactive)

Each compound was assayed on SK-MEL-5 melanoma in the same assay as above. Settings: 10 µM unless noted.

Row | SMILES | growth
40 | COc1ccc(/C(C)=C(\c2ccc(Cl)cc2)c2ccc(OCCN3CCCCC3)cc2)cc1 | -39% (active)
41 | CN(C)CCCC1(c2ccc(F)cc2)OCc2cc(-c3ccc4cc[nH]c4c3)ccc21 (stereo not drawn) | 56.6% (inactive)
42 | COc1ccc(/C=C/c2ccc3ccccc3n2)c(OC)c1 | 78.3% (inactive)
43 | CCCCNC(=O)c1cc([N+](=O)[O-])cc(C2CCCCC2)c1O | -12.6% (active)
44 | Cc1ccc(C(=O)c2ccc(CC(=O)N=Nc3c(O)[nH]c4ccc(Br)cc34)n2C)cc1 | 95.9% (inactive)
45 | CC1=C(C(=O)Nc2ccccc2)C(c2ccc3c(c2)OCO3)NC(=S)N1 (stereo not drawn) | 102% (inactive)
46 | Nc1nc(N)c2c(n1)NC(c1cccc(Nc3ccnc4cc(C(F)(F)F)ccc34)c1)CC(c1ccc(Br)cc1)=N2 (stereo not drawn) | 48.1% (inactive)
47 | O=C1c2ccccc2C(=O)c2c1c(C(=O)NCc1ccccc1)c1ccccn21 | 99.6% (inactive)
48 | COc1ccc(-c2ccc(-c3ccc(C(=N)N)nc3)s2)cc1Cl | 76% (inactive)
49 | O=C(CI)NC(=O)NC(=O)NCc1ccccc1 | 56.1% (inactive)
50 | COc1ccc(C2=CC(c3cc(OC)c(OC)c(OC)c3)n3ncnc3N2)cc1 (stereo not drawn) | 1.68% (active)
51 | Cc1ccc(C(=O)Nc2cccc(C#Cc3cccc4[nH]nc(N)c34)c2)cc1C(F)(F)F | 73.3% (inactive)
52 | CCOC(=O)c1ccccc1-c1c2ccc(=[N+](C)C)cc-2oc2cc(N(C)C)ccc12 | -68.1% (active)
53 | NC(=O)c1c(NC(=O)c2cccc(C(F)(F)F)c2)sc2c1CCC(=O)C2 | -56.3% (active)
54 | COc1cccc(C(=O)NNc2nc(Cl)nc(Cl)n2)c1 | 96.1% (inactive)
55 | O=C(/C=C/c1ccc(Cl)cc1)c1cccc(OCCCOc2cccc(C(=O)/C=C/c3ccc(Cl)cc3)c2)c1 | 102% (inactive)
56 | COc1cc(OC)cc(-c2ccc(-c3ccc(C(=N)N)o3)o2)c1 | 76% (inactive)
57 | Fc1cccc(-c2ccc3c(c2)C2(CCNCC2)CN3)c1 | 97.4% (inactive)
58 | S=C(c1ccc2c(c1)OCO2)N1CCN(c2cccc(Cl)c2)CC1 | -10.8% (active)
59 | O=C(NCc1cccc(CNC(=O)Nc2nc3ccccc3[nH]2)c1)Nc1nc2ccccc2[nH]1 | -46.5% (active)

Row | SMILES | growth
60 | CCOC(=O)c1cnc2c(N=Nc3ccc(OC)cc3)c(N)nn2c1N | 96.2% (inactive)
61 | Cc1ccc2nc(NC(=O)CSc3nc(-c4ccccc4)c(C#N)c4nnnn34)sc2c1 | 102% (inactive)
62 | C#CC#CC#CC#CC#CC#CC#CC#CC[C@@H]1OC[C@@H](COC(=O)O[C@@H](C(=O)O[C@H]2C[C@@]3(O)[C@@H](OC(=O)c4ccccc4)[C@@H]4[C@]5(OC(C)=O)CO[C@@H]5C[C@H](O)[C@@]4(C)C(=O)[C@H](OC(C)=O)C(=C2C)C3(C)C)[C@@H](NC(=O)c2ccccc2)c2ccccc2)O1 | 22.1% (inactive)
63 | COCCn1cc(-c2csc(-c3c[nH]c4ccc(Br)cc34)n2)c2cccnc21 | 19.9% (inactive)
64 | c1nc2ccc(-c3cc4ccc5[nH]ncc5c4c4c3CCCC4)cc2[nH]1 | 67.4% (inactive)
65 | O=[N+]([O-])c1ccc(-c2cn3nc(-c4c[nH]c5ccccc45)sc3n2)cc1 | 91.2% (inactive)
66 | CN(Cc1cnc2nc(N)nc(N)c2n1)c1ccc(C(=O)NC(CCC(=O)O)C(=O)O)cc1Br (stereo not drawn) | 13.8% (inactive)
67 | COc1ccc(-c2nc3c(N)c(CO)cnc3s2)cc1 | 82.7% (inactive)
68 | O=C(Cn1nnc2ccccc21)N/N=C/c1c[nH]c2ccccc12 | 28.4% (inactive)
69 | N#Cc1cccc(C2C3=C(COC3=O)N(CCO)c3cc4c(cc32)OCO4)c1 (stereo not drawn) | 29.6% (inactive)
70 | O=C(/C=C/C12c3ccccc3C(c3ccccc31)C1C(=O)NC(=O)C12)c1ccc(Br)cc1 (stereo not drawn) | 67.8% (inactive)
71 | COc1cccc(/C=N/NC(=O)c2ccccc2N2CCCC2)c1O | 58.4% (inactive)
72 | COc1cc(/C=C/C(=O)c2ccc(-n3cc(CN4CCN(c5cc6c(cc5F)c(=O)c(C(=O)O)cn6C5CC5)CC4)nn3)cc2)ccc1O | 78.7% (inactive)
73 | C=CN(C(=O)N1CCN(c2cc3c(cc2F)c(=O)c(C(=O)O)cn3C2CC2)CC1)c1nc(-c2ccc(OC)cc2)cs1 | -7.22% (active)
74 | Oc1ccc(/C=C/c2ccc(O)cc2)cc1 | 52% (inactive)
75 | COc1ccc(/C=C/C(c2cc(OC)c(OC)c(OC)c2)n2ccnc2)cc1O (stereo not drawn) | 17% (inactive)
76 | O=C(N=Nc1c(O)[nH]c2ccccc12)Nc1ccc(F)cc1 | 101% (inactive)
77 | O=c1ccc(=O)n(-c2nc(-c3ccc([N+](=O)[O-])cc3)cs2)[nH]1 | 95.6% (inactive)
78 | Oc1c(CN2CCC(N3CCCCC3)CC2)cc(Cc2cc(CN3CCC(N4CCCCC4)CC3)c(O)c3ncccc23)c2cccnc12 | 34.1% (inactive)
